# Most compounds without a hit are left out; they make up all but 12% or so of the library.
# WT yeast gro inh: growth inhibition of WT yeast, mitochondrial fusion screen. mitochondrial fusion phenotypic screen, WT strain. inhibition, % at 10 µM. 190,000 tested, 2.1% active. AID 1362; in the data active = inhibition above about 58%; tested in S. cerevisiae
# L major viab: Leishmania major promastigote growth inhibition | Leishmania major promastigotes, resazurin fluorescence viability | inhibition, % at 10 µM | 200,000 tested, 9% active; in the data active = inhibition above about 50%;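 note: promastigotes grown with compound for 44 hours at 28 °C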
# Insulin prom inh: TRM-6 insulin promoter activity inhibition | TRM-6 cells (human fetal islet line), insulin promoter-eGFP reporter, imaging; reporter expression induced with tamoxifen | inhibition, % at 2 µM | 130,000 tested, 0.9% active | AID 1273;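 active = inhibition above the mean plus 3 SD, with well images judged a real hit on visual review, cut at about 60% in these data, passing the limit was not always enough; inconclusive = inhibition over the cutoff but images rejected on review; inactive = inhibition not above the cutoff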
# Insulin prom up: MIN6 insulin promoter up-regulation | MIN6 insulin promoter-GFP reporter, high-content imaging; active compounds read high | z-score at 5 µM | 190,000 tested, 0.3% active;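 active = z-score above 3 at 5 µM with at least 500 cells counted in the well; inconclusive = wells under 500 cells, flagged as cytotoxic or low count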
# ROMK mod: modulators of human ROMK potassium channel | Tet-inducible ROMK, thallium flux fluorescence; actives lie on both sides | 130,000 tested, 2% active | B-score at 10 µM | P48048;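 active = signal ratio slope over the read window, or its plate-corrected B-score, at least 3 SD from the plate mean, either direction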;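 note: B-score of the F/F0 ratio slope over 7 to 12 s after thallium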
# Target sequence (P48048 whole entry, looked up): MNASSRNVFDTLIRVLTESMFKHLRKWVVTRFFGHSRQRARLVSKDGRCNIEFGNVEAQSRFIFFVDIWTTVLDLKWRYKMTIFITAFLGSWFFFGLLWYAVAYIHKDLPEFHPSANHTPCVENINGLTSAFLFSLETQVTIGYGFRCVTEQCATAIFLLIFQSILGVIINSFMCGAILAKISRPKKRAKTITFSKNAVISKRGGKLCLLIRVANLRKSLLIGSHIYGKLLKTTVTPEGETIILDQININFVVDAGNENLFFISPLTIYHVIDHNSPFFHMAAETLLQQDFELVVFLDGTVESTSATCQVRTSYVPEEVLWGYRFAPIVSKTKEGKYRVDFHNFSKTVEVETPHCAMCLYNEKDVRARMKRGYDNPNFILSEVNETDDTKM
# Cl transport mod: KCC2 (human) Cl- transport modulation | Q9H2X9 | KCC2 cells, thallium flux FluoZin-2 fluorescence | B-score of Tl+ flux slope (higher = more flux/activation; lower = inhibition) at 10 µM | 190,000 tested, 2.2% active | AID 1456;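 active = thallium flux slope and its plate-corrected score both differing from the plate sample mean at a set confidence after two filtering rounds, in either direction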;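 note: slope of fluorescence scaled to starting intensity during 10 to 20 s after thallium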
# KCC2 sec1: KCC2 (human) modulation, secondary assay | AID 1713 | normalised thallium flux (F/F0 slope) at 10 µM | shares compounds with Cl transport mod | 3,700 tested, 15% active | HEK293-KCC2, thallium flux, FluoZin2 fluorescence; active compounds read high;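 active = thallium flux slope above the same plate's solvent-only control mean plus 3 SD; inconclusive = the two replicate wells disagree; inactive = no significant difference from solvent-only control wells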
# KCC2 bumet counter: bumetanide-insensitive thallium flux in KCC2 cells with ouabain, counter-screen | 3,700 tested, 49% active | normalized thallium flux at 10 µM | shares compounds with Cl transport mod | HEK293-KCC2 + bumetanide/ouabain, thallium flux FluoZin2; active compounds read high | AID 1714;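 active = thallium entry rate above the same plate's blocked-transporter control wells by more than 3 SD; inconclusive = the two repeat wells disagree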;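 note: raw slope of fluorescence over initial fluorescence between 10 and 20 s after thallium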
# KCC2 secondary2: KCC2 (human) modulation, second secondary assay. 3,700 tested, 23% active. shares compounds with Cl transport mod. HEK293-KCC2, thallium flux FluoZin2 fluorescence; actives lie on both sides; F/F0 rise rate, 10–20 s post-thallium. normalized thallium flux at 10 µM;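 active = thallium flux slope more than 3 SD above or below the plate's solvent-only control mean, mostly below; inconclusive = the two repeat wells disagreed; inactive = no significant shift from solvent-only controls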
# HEK counter1: counter-screen for KCC2 modulators: effect in parental HEK293 cells; shares compounds with Cl transport mod; thallium flux FluoZin2, ouabain; baseline-ratio fluorescence slope, 10–20 s after thallium; thallium flux rate (normalised fluorescence) at 10 µM; 3,700 tested, 46% active; AID 1716;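 active = thallium flux rate significantly above the same plate's solvent-only control wells, beyond their mean plus 3 SD; inconclusive = the two replicate wells gave conflicting results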
# KCC2 ouabain: modulates human KCC2 on retest with ouabain | 3,700 tested, 48% active | raw Tl+ flux slope (below DMSO = inhibition, above = activation) at 10 µM | AID 1717 | HEK293-KCC2, thallium flux FluoZin2 fluorescence; bidirectional: low = inhibitor, high = activator | shares compounds with Cl transport mod;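 active = thallium flux slope beyond 3 SD from same-plate DMSO control mean in most replicates, usually higher, sometimes lower; inconclusive = repeat tests gave conflicting results; inactive = no significant difference from controls in most replicates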;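 note: slope of initial-normalized fluorescence between seconds 10 and 20 after thallium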
# HEK counter2: acts in parental HEK cells, second KCC2 counter-screen. 3,700 tested, 33% active. AID 1718. thallium flux slope at 10 µM. HEK293 parental, thallium flux FluoZin-2 fluorescence slope. shares compounds with Cl transport mod;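 active = thallium flux slope above the same plate's solvent-control mean plus 3 SD in both duplicate wells; inconclusive = duplicate wells that disagreed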;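 note: run without ouabain in cells lacking the KCC2 cotransporter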
# Hits are given with their value; n = inactive; u = inconclusive; x = no result given.
SMILES,WT yeast gro inh,L major viab,Insulin prom inh,Insulin prom up,ROMK mod,Cl transport mod,KCC2 sec1,KCC2 bumet counter,KCC2 secondary2,HEK counter1,KCC2 ouabain,HEK counter2
CN1CCN(CCCNC(=O)c2ccc(/C=C3\Sc4ccccc4N(Cc4ccc(F)cc4)C3=O)cc2)CC1,n,100,n,x,n,2.7,n,n,n,n,n,n
CCN(C(=O)COC(=O)c1cc(-c2ccccc2)nn1-c1ccccc1)C1CCS(=O)(=O)C1 (stereo not given),n,n,x,n,n,n,x,x,x,x,x,x
CCc1c(C)nc2c(C)cccc2c1SCCC#N,n,n,x,n,n,n,x,x,x,x,x,x
O=c1cc(-c2ccccc2)[nH]n1-c1nc2ccccc2s1,n,n,x,n,x,14,n,0.037,u,0.025,0.04,0.017
N#Cc1c(N)nc(N)nc1Nc1ccc(Br)cc1,x,x,x,n,x,n,x,x,x,x,x,x
O=C(Nc1nccs1)c1nc(-c2ccccc2)n(-c2ccccc2)n1,x,n,x,n,x,5.3,n,0.023,n,0.011,n,n
CCC(CC)C1C(C#N)=C(N)Oc2n[nH]c(C)c21 (stereo not given),n,98.9,n,n,n,x,n,n,n,n,0.0164,n
CCCCN1C(=O)CC(Sc2ccccc2C(=O)O)C1=O (stereo not given),n,n,n,n,x,x,x,x,x,x,x,x
O=C(Cn1nc(-c2ccccc2)ccc1=O)NCc1ccc2c(c1)OCO2,n,n,x,n,n,-3.28,n,u,0.0251,n,u,n
Cc1ccccc1NC(=O)Cn1c(=O)sc2ccccc21,n,n,x,n,x,x,x,x,x,x,x,x
Cn1c(=O)c2cc(NCc3ccccc3)nnc2n(C)c1=O,n,n,x,n,x,n,x,x,x,x,x,x
Cc1cccc(-c2nnc(NC(=O)c3ccc(Cl)cc3)o2)c1,n,n,x,n,x,91,0.07,0.16,0.077,u,0.12,0.072
COc1cc(/C=C2\SC(=S)N(C(Cc3ccccc3)C(=O)O)C2=O)ccc1O (stereo not given),x,x,x,n,x,n,x,x,x,x,x,x
O=C(CN1CCN(c2ccccc2Cl)CC1)NC1CCCc2ccccc21 (stereo not given),n,n,n,n,x,n,x,x,x,x,x,x
S=c1nc(-c2ccc(Br)cc2)[nH]c2ccccc12,x,x,x,n,x,93,0.047,0.13,0.078,0.12,0.11,0.092
Cc1c(O)ccc(/C(Cc2ccc3ccccc3n2)=N\N)c1O,x,x,x,n,x,n,x,x,x,x,x,x
CCNC(=S)N=Nc1c(O)[nH]c2ccc([N+](=O)[O-])cc12,n,n,x,n,n,5.05,n,0.0222,n,0.013,n,u
COc1cc(C)c(C)cc1S(=O)(=O)N1CCN(Cc2ccccc2)CC1,n,n,n,n,n,x,n,n,0.025,n,u,n
CC(=O)c1sc(-c2ccc(F)cc2)cc1NS(=O)(=O)c1ccccc1,x,x,x,n,x,9,n,0.016,n,0.015,u,u
CC(C)CC1N=C2c3ccccc3N=C(SCc3cc(=O)n4ccccc4n3)N2C1=O (stereo not given),x,n,n,x,n,n,x,x,x,x,x,x
CC/C(C)=N/NC(=S)NCc1ccco1,n,n,n,n,n,n,x,x,x,x,x,x
O=C1C(C=NCc2ccncc2)=C(O)c2ccccc21,n,n,n,n,n,n,x,x,x,x,x,x
CCOC(=O)C1=C(C)N(c2ccc(C)cc2)C(=O)/C1=C\c1ccc(O)c(OC)c1,x,x,x,n,x,n,x,x,x,x,x,x
COc1ccc(C(=O)Nn2c(SCC(=O)N3CCC(C)CC3)nc3ccccc3c2=O)cc1,n,n,n,x,x,x,x,x,x,x,x,x
O=C(NCc1ccco1)c1ccc(Cn2c(=O)c3sccc3n(Cc3cccc(F)c3)c2=O)cc1,n,n,x,n,x,n,x,x,x,x,x,x
SMILES,WT yeast gro inh,L major viab,Insulin prom inh,Insulin prom up,ROMK mod,Cl transport mod,KCC2 sec1,KCC2 bumet counter,KCC2 secondary2,HEK counter1,KCC2 ouabain,HEK counter2
CC(C)CNC(=O)c1ccc(COc2ccc(Cl)cc2Cl)o1,n,n,n,n,x,-4.03,n,n,0.0233,n,0.0134,n
COc1cc2c(cc1OC)CN(C(=O)CCCOc1ccc(Cl)cc1Cl)CC2,n,n,n,n,n,x,x,x,x,x,x,x
COc1ccc(NC(C)=O)cc1NC(C)C(=O)Nc1ccc(F)c(F)c1F (stereo not given),n,n,n,n,n,n,x,x,x,x,x,x
CCn1ncc(Cl)c1C(=O)NC(=S)Nc1c(C)cc(C)cc1[N+](=O)[O-],n,n,n,n,n,85,0.033,0.15,0.044,0.076,0.072,0.026
Cn1cccc1C(=O)NC(=O)COC(=O)c1ccccc1Sc1ccccc1C#N,n,n,n,n,x,x,x,x,x,x,x,x
COc1ccc(-n2ncc3c(NCc4cccs4)ncnc32)cc1,n,n,n,n,x,n,x,x,x,x,x,x
S=C(NCCc1ccccc1)N/N=C/c1cccc(Cl)c1Cl,n,n,x,n,x,4.4,n,0.013,0.039,0.011,0.03,n
CC(=O)Nc1ccccc1C(=O)C(=O)NCCc1ccccc1,n,n,n,n,n,n,x,x,x,x,x,x
OCCC1CN(Cc2cccc3nonc23)CCN1Cc1ccsc1 (stereo not given),x,x,x,n,x,n,x,x,x,x,x,x
CC(C)CCNC(=O)NC(=O)CSc1nnc(COc2ccccc2Cl)o1,n,n,n,n,n,n,x,x,x,x,x,x
CCOC(=O)N/N=C(\CCC(=O)O)c1cccs1,x,x,x,n,x,7.2,n,n,n,n,n,n
O=C1c2[nH]nc(-c3ccccc3O)c2C(c2ccc(F)cc2)N1CC1CCCO1 (stereo not given),n,n,x,n,n,x,x,x,x,x,x,x
CCC(C)(C)NC(=O)c1sccc1Oc1ccc(F)cc1[N+](=O)[O-],n,n,n,n,n,x,x,x,x,x,x,x
CC(C(=O)N=c1sc2ccccc2n1C)N1C(=O)C2CC=CCC2C1=O (stereo not given),n,n,x,n,x,x,n,u,u,n,u,n
O=c1c2ccccc2sn1-c1ccc(S(=O)(=O)N2CCCC2)cc1,n,n,n,n,n,x,x,x,x,x,x,x
O=C(NCCc1ccccc1)c1ccccc1NC(=O)C1CCCO1 (stereo not given),n,n,x,n,x,n,x,x,x,x,x,x
COc1ccc(OC)c(C(=O)COC(=O)c2ccccc2O)c1,n,n,n,n,n,x,n,n,n,n,0.023,u
O=C(NNC(=O)c1ccc(Oc2ccc(C3SCCS3)cc2)o1)c1ccc(Cl)cc1,x,x,x,n,n,5.4,n,0.026,n,0.01,0.032,0.01
